# Compound activity as filed in PubChem BioAssay.
# In the library only some 4.6% were active in any assay of this set; here they are far more common.
# D1 ag = activates the human D1 dopamine receptor; P21728; HEK293 T-REx D1 cells, calcium flux, agonist mode; activation, % at 2 µM; 1% of 360,000 active; AID 504660; note: 0% is about no effect
#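 Tetracycline-induced HEK293 TREx D1 cells, force-coupled to calcium signalling, were dye-loaded with a no-wash calcium kit. Compound was pin-added after a 10 s baseline. Fluorescence was read kinetically at 1 cycle/s for 180 s, with calcium rises flagged as agonism.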
# TRHR enhancer = allosterically enhances the human TRH receptor. P34981. TRHR cells, fluo-8 calcium fluorescence, EC20 TRH enhancement. enhancement, % at 2 µM. 0.66% of 360,000 active. AID 493056; in the data active = enhancement above about 30%; note: 0% is about no effect
# Target sequence (P34981 whole entry, looked up): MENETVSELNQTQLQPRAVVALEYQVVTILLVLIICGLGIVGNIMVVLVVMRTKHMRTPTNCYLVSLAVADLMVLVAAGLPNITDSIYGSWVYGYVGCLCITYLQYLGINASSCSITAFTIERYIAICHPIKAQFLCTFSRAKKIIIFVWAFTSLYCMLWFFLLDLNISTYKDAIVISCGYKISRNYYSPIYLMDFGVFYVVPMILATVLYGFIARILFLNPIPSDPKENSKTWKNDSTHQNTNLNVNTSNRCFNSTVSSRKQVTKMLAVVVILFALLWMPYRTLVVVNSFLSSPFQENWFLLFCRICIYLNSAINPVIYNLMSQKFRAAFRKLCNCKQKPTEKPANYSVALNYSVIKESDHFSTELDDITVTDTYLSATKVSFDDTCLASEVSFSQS
#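 Enhancer read-out: after compound pinning and an initial kinetic agonist-mode read, an EC20 of TRH (10 nM final) was injected and fluo-8 calcium signal (Ex 480/Em 530) followed at 1 s/cycle for 100 cycles in TRHR-expressing cells.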
# D1 PAM = human D1 dopamine receptor positive modulation | P21728 | HEK293 TREx D1 cells, calcium flux, dopamine EC20 potentiation | potentiation, % at 10 µM | 0.036% of 360,000 active; in the data active = potentiation above about 30%; note: 0% is about no effect
# D1 antagonist = antagonists of human D1 dopamine receptor. P21728. HEK293 TREx D1 cells, calcium flux, dopamine EC80; stronger effect = lower value. activity change, negative = inhibition, % at 10 µM. 3.2% of 360,000 active; in the data active = activity change below about -30%; note: % is set by controls: 0 for no effect and ±100 for the full control effect
#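 Kinetic fluorescence of a calcium dye serves as the read-out. D1-expressing Hek293 Trex cells, induced overnight at 30 C, are exposed to compound for 180 s before an EC80 dopamine addition, then read 180 s further.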
# TRHR ag = agonists of human TRH receptor | 0.18% of 360,000 active | P34981 | activation, % at 2 µM | TRHR cells, calcium flux fluo-8, FDSS agonist mode; note: 0% is about no effect
#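 TRHR-expressing cells, plated overnight in medium with 10% serum, were loaded with fluo-8 calcium dye at room temperature. After a 10 s baseline, library compound was pin-added and calcium release was recorded kinetically (ex 480/em 530) as agonist response.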
# * = called active by the depositor; ! = not confirmed by another sample. Cut-off read from the data, not from the text of the source, unless noted: active = activation above about 30%; inactive = the rest.
SMILES,D1 ag,TRHR enhancer,D1 PAM,D1 antagonist,TRHR ag
C/C(=N\Nc1ccc(C(=O)O)cc1)c1ccc(Br)cc1,0.6,0.1,-5.8,-9.1,0.0
COc1cc(NC(=O)c2noc3c2CC(C(C)(C)C)CC3)cc(OC)c1OC (stereo unspecified),-2.2,2.7,1.2,-6.8,-0.6
O=c1ccc2c(-c3ccccc3)c3ccc(O)cc3oc-2c1,-0.2,4.6,8.2,-3.8,-0.2
COc1ccc(C[C@H]2c3cc(O)c(OC)cc3CC[N+]2(C)[O-])cc1O (stereo partly specified),5.0,6.0,-7.2,-82.9*,0.0
O=C(NC1CCCC1)C(c1ccc(F)cc1)N(C(=O)Cc1cccs1)c1ccc2c(c1)OCCO2 (stereo unspecified),2.2,30.4*,-3.4,9.4,0.2
COc1ccc(N2CCN(CCNC(=O)Nc3ccc(Cl)cc3)CC2)cc1,37.8*,2.8,-2.1,-3.5,-1.8
O=c1[nH]ncc2c3ccccc3n(Cc3cccc(Cl)c3)c12,51.5*,-2.4,-4.3,12.7,10.2
C=CCn1c(SCC(=O)Nc2ccc(OC)cc2)nnc1-c1cnccn1,1.3,6.5,32.2*,-8.7,-0.4
CCOC(=O)c1cccc(N/C=C/C(=O)c2ccc(OC)c(OC)c2)c1,2.0,6.5,-7.0,2.3,-1.9
COc1ccc2c(c1)c1ncn(Cc3ccc(F)cc3)c(=O)c1n2C,0.1,-2.0,0.7,-6.4,-0.1
CCN(CC)CCN1C(=O)C(=O)/C(=C(/O)c2ccc3c(c2)CC(C)O3)C1c1ccc(OC)cc1 (stereo unspecified),3.2,1.0,-4.2,-30.2*,0.5
COc1cc2c(cc1OC)C(COc1ccccc1OC)N(C(=O)COc1ccc(Cl)cc1)CC2 (stereo unspecified),0.9,-3.4,-1.1,9.8,0.2
COc1ccccc1CNC(=O)C1CCN(Cc2nc(-c3ccc(OC)c(OC)c3)oc2C)CC1,1.0,19.6,-4.1,-4.5,-0.2
C/C(=C\C(=O)c1ccc(Br)cc1)NCc1ccccc1,0.6,7.3,-3.9,-14.8,0.5
CSC1=NCCN1C(=O)Cc1ccc(-c2ccccc2)cc1,16.4,2.1,-9.8,-39.8*,0.3
COc1cccc(-c2oc3ccc(C)cc3c(=O)c2O)c1,61.4*,-2.7,-3.6,2.4,6.0
Cc1ccsc1C(=O)OCC(=O)Nc1cccc(S(=O)(=O)NC2=NCCCCC2)c1,5.4,-4.2,0.7,-42.3*,-0.5
CCCn1cc(S(=O)(=O)c2ccc(CC)cc2)c(=O)c2ccccc21,-0.9,1.4,-1.6,-7.5,-0.9
COc1ccc(S(=O)(=O)N2CCC(C(=O)NCc3cccnc3)CC2)cc1OC,1.7,-1.0,21.9,-51.7*,-1.1
CCOc1ccccc1C(=O)N1CC(=O)Nc2ccc(C)cc2C1c1ccccc1 (stereo unspecified),10.4,-4.4,0.2,-3.2,1.1
Cc1ccc(C(=O)CC2(O)C(=O)N(Cc3ccccc3)c3ccccc32)c(C)c1 (stereo unspecified),57.6*,0.1,11.6,-14.8,0.1
COc1ccc(OC(C)C(=O)Nc2ccc([N+](=O)[O-])cc2)cc1 (stereo unspecified),22.6,19.8,-1.5,-44.4*,0.9
CN(C)CCCN(C(=O)c1ccc2c(c1)OCCO2)c1nc2cc3c(cc2s1)OCO3,6.0,6.4,-5.0,0.8,1.1
Cn1cc(CN2CCC(C(=O)Nc3cccc(-c4cccc(F)c4)c3)CC2)cn1,3.7,2.5,-15.9,-14.6,1.6
Oc1ccc(/C=N/Nc2nc(N3CCCCCC3)nc(N3CCCCCC3)n2)c(O)c1,8.5,1.5,-9.9,-41.1*,0.0
SMILES,D1 ag,TRHR enhancer,D1 PAM,D1 antagonist,TRHR ag
CCOC(=O)c1cccc(NC(=O)NC(C)c2c(-n3cccc3)sc3c2CCN(C)C3)c1 (stereo unspecified),36.3*,3.2,-3.1,0.6,-0.7
Oc1ccc(Br)cc1/C=N/Nc1nc(N2CCCCC2)nc(N2CCOCC2)n1,2.8,-0.6,-3.1,-2.6,2.0
NC(=O)c1ccccc1NC(=S)NC(=O)CCc1ccccc1,3.0,-0.1,1.2,-74.3*,0.3
COc1ccccc1N1CCN(c2ncc3c(n2)CCN(Cc2ccc(C)s2)C3)CC1,-1.4,2.2,0.3,-17.1,0.2
O=C(CNC(=O)C1CCCCCC1)OC(C(=O)Nc1cc(C(F)(F)F)ccc1Cl)c1ccccc1 (stereo unspecified),7.0,1.2,3.5,12.2,-1.0
CC1CN(C(=O)N2c3ccccc3Sc3ccccc32)CC(C)O1 (stereo unspecified),2.4,1.9,-13.7,-33.5*,1.0
Cc1ccc(S(=O)(=O)Nc2ccc3c(c2)CCCN3C(=O)c2cccs2)cc1,10.5,-0.3,-0.2,-17.0,-1.6
CC(C)Oc1ccc(CNC(=O)C2CCCCN2S(=O)(=O)c2ccc(F)cc2)cc1 (stereo unspecified),3.7,13.1,-6.3,-39.7*,-0.5
COc1ccc(/C=C(\C#N)C(=O)OCC(=O)NCc2ccccc2)cc1,0.0,0.4,1.1,-0.1,0.1
